Compounds without any hit were thinned out: in the full panel of roughly 83,000, 20% have a hit.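 A percent growth of 40 corresponds to 60% growth inhibition; 0 means no net growth; -100 means all cells died. Active threshold: below 10.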 Calls of active or inactive are those of the source.

The values that follow come from PubChem BioAssay (NCI).

The experiment concerns OVCAR-8 ovarian. Nature of the experiment: NCI-60 one-dose screen, 48 h (100 = growth as untreated, 0 = no growth, -100 = all killed). Particulars: 10 µM unless noted.
In the case of `CCCCCCC(CC#N)(CCC)CCCC` (configuration not stated), the growth was 105% (inactive).
Next, `COc1ccc(NC(=O)c2ccccc2-c2ccccc2)c(C(N)=O)c1`: 58.8% (inactive).
With `Cc1ccc(-c2csc(N)n2)cc1`, the growth is 101% (inactive).
On to `NS(=O)(=O)c1ccc(N2CC(c3nc4ccccc4[nH]3)CC2=O)cc1` (configuration not stated), for which the growth was 99.9% (inactive).
As for `Cc1nn(-c2ccccc2)c2nc(N)c(C3=NCCO3)nc12`, the growth was 95.9% (inactive).
The figure for `CCCCNCCCN(CCCC)CCCNCCCC` is 96% (inactive); for `Oc1c(Cl)cc(Cl)c(Cl)c1Cc1c(O)c(Cl)cc(Cl)c1Cl` it is 7.43% (active); for `CSc1nc(Nc2ccc(S(=O)(=O)Nc3ccon3)cc2)c(C#N)c(-c2ccc(Cl)cc2)n1` it is 95.7% (inactive).
Next, `O=C(Nc1nc2ccc(OC(F)(F)F)cc2s1)c1ccc(F)cc1`: 17.8% (inactive).
In the case of `COc1cccc(C=Nc2cc(C(C)C)c(O)cc2C)c1O`, the growth is 98.8% (inactive).
For the molecule `COC(=O)[C@H](Cc1cn(C)cn1)NC(=O)[C@H](Cc1ccccc1)NC(=O)Nc1cc(C(F)(F)F)cc(C(F)(F)F)c1`, the growth was -87.9% [100 µM] (active).
Consider `Cn1c(N2N=C(c3ccc(Cl)cc3)CC2c2ccccc2)nc(-c2ccccc2)c(C#N)c1=O` (configuration not stated), for which the growth is 73.8% (inactive).
Take `NC(=NCCCCCCN=C(N)/N=C(\N)Nc1ccc(Cl)cc1)/N=C(\N)Nc1ccc(Cl)cc1`: the growth was 17.6% (inactive).
Next, `Oc1c(N=Nc2nn[nH]n2)ccc2ccccc12`: 91% (inactive).
Take `Cc1ccc(/C=C/C(=O)c2ccc(F)cc2)s1`: the growth was 43.6% (inactive).
The figure for `CC[N+](CCCCCCCCCC[N+](CC)(c1ccccn1)c1ccccn1)(c1ccccn1)c1ccccn1` is 7.02% (active).
Next, `O=C(c1ccc(N2CCOCC2)cc1[N+](=O)[O-])N1CCOCC1`: 73.5% (inactive).
Next, `Cc1ccc(-c2c3c(N)nc(-c4ccncc4)nc3nc3c2c(C)nn3-c2ccccc2)cc1`: 21.9% (inactive).
`COc1cccc(CCN2C(=O)CCC3=C2CCC3=O)c1`: the growth was 108% (inactive).
On to `CC(=O)c1nn(-c2ccccc2)c(=Nc2ccccc2)cc1C`, for which the growth was 96.7% (inactive).
Next, `COc1ccc(-c2nc3sc4c(c3c(=O)[nH]2)CCCCCC4)cc1`: 70.7% (inactive); `CCOC(=O)/C(=C/CC/C(C)=C/CC/C(C)=C/CCc1ccoc1)CC(=O)N1CCCCC1`: 72.4% (inactive).
Next, `CCCCCCCSc1ncnc2[nH]ncc12`: 86.9% (inactive).
The figure for `CC1CC=CCC1C1OCC(C)(C)CO1` (configuration not stated) is 98.6% (inactive); for `Cc1[nH]c(=O)[nH]c(=O)c1CCSSCCc1c(C)[nH]c(=O)[nH]c1=O` it is 107% (inactive).
In the case of `CC(NNC(=S)N1CCCCCC1)c1ccc2ccccc2n1` (configuration not stated), the growth was 18.1% (inactive).
For the molecule `NS(=O)(=O)c1ccc(-n2nc(-c3ccc(Br)cc3)ccc2=O)cc1`, the growth was 88.2% [100 µM] (inactive).
On to `CCOc1cc(CCNS(=O)(=O)c2ccc(C)cc2)c(C(C)=O)cc1OCC`, for which the growth is 76% [100 µM] (inactive).
For the molecule `CC(=O)N1N=C(c2ccc(Nc3ccnc4cc(Cl)ccc34)cc2)CC1c1ccc(Cl)cc1` (configuration not stated), the growth is 66.9% (inactive).
The figure for `COC(=O)[C@H](Cc1cnc[nH]1)NC(=O)[C@@H](NC(=O)Nc1cc(C(F)(F)F)cc(C(F)(F)F)c1)C(C)C` is -83.6% [100 µM] (active); for `CCCCCCCCCCCCC1CCCC(C)C1` (configuration not stated) it is 102% (inactive).
For the molecule `FC(F)(F)c1ccc(-c2cnc(-c3nn[nH]n3)nc2NC2CCCCCC2)cc1`, the growth was 42.4% [50 µM] (inactive).
Next, `CCCCCc1c(C)[nH]c(/C=C2\N=C(c3ccc[nH]3)C=C2OCc2ccccc2)c1C`: -64.2% [100 µM] (active).
The figure for `COc1c(Br)cc(C(c2cc(Br)c(OC)c(Br)c2)c2ccccc2C(=O)O)cc1Br` is 102% (inactive); for `CCOC(=O)C(C(=O)OCC)C1CCCCC1` it is 102% (inactive); for `CCCCCCCC[Si](OCC)(OCC)OCC` it is 98.9% (inactive).
Turning to `C[C@H]1O[C@@H](O[C@H]2[C@@H](O)C[C@H](O[C@H]3[C@@H](O)C[C@H](O[C@H]4CC[C@]5(C)C6CC[C@]7(C)[C@@H](C8=CC(=O)OC8)CC[C@]7(O)C6CC[C@@H]5C4)O[C@@H]3C)O[C@@H]2C)C[C@H](O)[C@@H]1O` (some centres not stated), the growth was -79.1% (active).
